High-throughput results as filed in PubChem BioAssay.
Shown is part of a subset that was picked to be rich in hits.
aSyn tox rescue = inhibitors of alpha-synuclein toxicity in yeast; AID 1347070; S. cerevisiae alpha-synuclein toxicity rescue, BacTiter-Glo growth, 24 h; Potency, µM (titrated, usually from 46.1 µM), hits mostly activators; actives 0.02% (n = 94,000); active = well fitted activation curve with a large enough effect; note: 0% is about no effect
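Growth restoration measured by BacTiter-Glo luminescence after 24 hr at 30 deg C; alpha-synuclein yeast, raffinose-pregrown to mid-log, were added at OD600=0.02 in galactose medium onto pinned compounds.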
The depositor's hits bear a star; i = inactive. Potency is the fitted concentration of half-maximal effect.

SMILES | aSyn tox rescue
CCOC(=O)c1c(NC(=O)CSc2cn(CCNC(=O)c3ccc(OCC)cc3)c3ccccc23)sc2c1CCC2 | i
CC(C)Oc1ccc(CNC(=O)CCCN2C(=O)CCn3nc(-c4cccn4C)cc32)cc1 | i
Cc1ccc(CNC(=O)CSCc2nc(-c3ccc(Cl)cc3)oc2C)cc1 | i
Oc1ccc(N2CCN(CC(O)c3ccccc3)CC2)cc1 (configuration not stated) | i
CCc1ccc(OCCSc2nc3ccccc3n2CC(=O)N2CCCCC2)cc1 | i
Cn1cc(C(=O)NCc2ccc(Cl)cc2)c(=O)c2cc(S(=O)(=O)N3CCCCCC3)ccc21 | i
CC1CCCCC12NC(=O)N(CC(=O)N1CCN(S(=O)(=O)c3cccs3)CC1)C2=O (configuration not stated) | i
CC1(c2ccc(Cl)cc2)NC(=O)N(CC(=O)Nc2ccc3c(c2)OCO3)C1=O (configuration not stated) | i
O=C(Cn1cnc2c(nnn2Cc2ccccc2)c1=O)c1ccccc1 | i
Cc1c(C(=O)Nc2ccc(N3CCOCC3)cc2)cccc1[N+](=O)[O-] | i
O=C(OCc1cn([C@@H]2CN(Cc3cccs3)[C@@H](c3ccc(Cl)cc3)C[C@H]2O)nn1)c1ccccc1 | i
CCOc1ccc(NC(=O)C(=O)NCCc2csc(-c3ccc(C)cc3)n2)cc1 | i
COc1cc(-c2nc(Cn3nnc(C(=O)Nc4ccc(C)cc4C)c3C)c(C)o2)cc(OC)c1OC | i
O=C(CCCCl)OCc1cn(-c2ccc(Cl)cc2)nn1 | i
Oc1ccc(-c2nc3ccc(Cl)cn3c2Nc2ccc(Cl)cc2)cc1 | i
Fc1ccc(F)c(Nc2c3c(nc4ccc(Cl)cc24)CCC3)c1 | i
Nn1c(COc2ccccc2F)nnc1SCC(=O)NC1CC1 | i
CC(=O)c1cccc(Nc2ncnc3c2cnn3C)c1 | i
O/N=C(\c1ccccc1)C(O)c1ccccc1 (configuration not stated) | i
O=S(=O)(Nc1ccc2nc(-c3ccc(F)cc3)oc2c1)c1ccccc1 | 20µM*
Cc1oc(-c2cccc(Cl)c2)nc1CSCC(=O)NCc1ccccc1Cl | 20µM*
Cc1ccc(C(=O)OCC(=O)NCCc2ccccc2)cc1S(=O)(=O)N1CCOCC1 | i
CCOc1ccccc1NC(=O)C1C(c2ccccc2)C1(Cl)Cl (configuration not stated) | i
CCOc1cc(Br)c(COc2ccc(C)nc2[N+](=O)[O-])cc1OCC | i
